The values that follow come from PubChem BioAssay (EPA / NIEHS).

SMILES strings stand for the structures. Inconclusive results are not listed. More than one record can exist for a structure, and the calls need not agree. Activity calls are given as the source filed them. How the source made its calls, unless noted: active means hit-call score of the fitted dose curve at least 0.9, where 1 is the maximum; inactive means score below 0.9.

Assay [1] is described as follows: ATG_NF_kB_CIS: Attagene CIS-FACTORIAL HepG2 Assay for human Nuclear Factor Kappa B (NF-kB) (AID 2282991). As to conditions: HepG2 Attagene cis-factorial NF-kB reporter mRNA; actives raise or lower the signal. Put shortly:
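HepG2, transient multi-reporter transfection, cis promoter elements (endogenous TFs). 24 h exposure. Total RNA → RT → PCR → 6-FAM label → HpaI → CE. Gain/loss vs DMSO.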

Assay [2] can be described thus: ATG_NRF2_ARE_CIS: Attagene CIS-FACTORIAL HepG2 Assay for human Nuclear Factor Erythroid 2 Related Factor 2 (NFR2) response to Antioxidant Response Elements (ARE) (AID 2282992).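 On AC50: reporter mRNA level measured by RT-PCR and capillary electrophoresis fluorescence.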 As to conditions: HepG2 Attagene ARE/NRF2 reporter, transcription factor activity; actives raise or lower the signal. The method in brief:
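Endogenous transcription factor activity in human liver HepG2 cells is tracked via a cis-element-driven reporter within a multiplexed set. mRNA induction is read by RT-PCR and capillary electrophoresis after 24 h, with DMSO as baseline.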

Assay [3] is described as follows: ATG_Oct_MLP_CIS: Attagene CIS-FACTORIAL HepG2 Assay for human Octamer-Binding Transcription Factor (Oct) (AID 2282993). The conditions noted are these: HepG2 Attagene cis-factorial Oct reporter, mRNA; actives raise or lower the signal. Put shortly:
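HepG2 cells transiently transfected with cis-element-driven reporter transcription units (endogenous TF activity); 24 h compound exposure. Reporter mRNA quantified by RT-PCR, 6-FAM labelling, HpaI digestion and capillary electrophoresis; bidirectional fit versus DMSO baseline.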

The target of assay [4] is Cellular tumor antigen p53 (Homo sapiens) (UniProt P04637). Put plainly: ATG_p53_CIS: Attagene CIS-FACTORIAL HepG2 Assay for human p53 Transcription Factor (AID 2282994). As to conditions: HepG2 p53 cis-element reporter, Attagene mRNA; actives raise or lower the signal. Put shortly: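 Steps: transfect HepG2 with multiplexed cis reporter constructs; dose chemicals 24 h; extract RNA, reverse-transcribe, PCR-amplify reporter sequences; FAM-label, HpaI-digest, resolve fragments by CE. Activity fitted both directions relative to DMSO.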

Assay [5] has as its target Nuclear receptor subfamily 1 group I member 2 (Homo sapiens) (UniProt O75469). Description: ATG_PXR_TRANS: Attagene TRANS-FACTORIAL HepG2 Assay for human Pregnane X Receptor (PXR) (AID 2283008; active means hit-call score of the fitted dose curve at least 0.9, where 1 is the maximum). Put shortly:
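HepG2 transfected (FuGene 6) with GAL4-UAS reporter units + PXR-Gal4 chimera; dosed 24 h. Total RNA → oligo(dT) RT → PCR → 6-FAM primer extension → HpaI cut → CE. Gain-of-signal vs DMSO.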

Assay [6] has as its target human RAR-related Orphan Receptor gamma (RORg), RORC (gene 6097) (UniProt P51449). Put plainly: ATG_RORg_TRANS: Attagene TRANS-FACTORIAL HepG2 Assay for human RAR-related Orphan Receptor gamma (RORg) (AID 2283011; active means hit-call score of the fitted dose curve at least 0.9, where 1 is the maximum). Put shortly: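 Chimeric RORg-Gal4 transactivation in transfected HepG2; 24 h exposure; RT-PCR/capillary electrophoresis readout of reporter mRNA, DMSO baseline.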

Assay [7] concerns the target human Peroxisome Proliferator-activated Receptor alpha (PPARa), PPARA (gene 5465) (UniProt Q07869). Description: ATG_PPARa_TRANS: Attagene TRANS-FACTORIAL HepG2 Assay for human Peroxisome Proliferator-activated Receptor alpha (PPARa) (AID 2283001; active means hit-call score of the fitted dose curve at least 0.9, where 1 is the maximum;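 on AC50: potency for gain of reporter signal over DMSO so agonist or activator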). The method in brief: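 Reporter transcripts quantified by RT-PCR plus capillary electrophoresis after 24 h treatment, fitted upward relative to DMSO. Cells: human HepG2 transiently carrying multiple GAL4-UAS reporter units driven by NR-Gal4 chimeras.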

Assay [8] addresses Peroxisome proliferator-activated receptor gamma (Homo sapiens) (UniProt P37231). Description: ATG_PPARg_TRANS: Attagene TRANS-FACTORIAL HepG2 Assay for human Peroxisome Proliferator-activated Receptor-gamma (PPARg) (AID 2283007; active means hit-call score of the fitted dose curve at least 0.9, where 1 is the maximum). The method in brief:
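Multiplexed reporter transcription units in HepG2, 24 h dosing, reporter transcripts quantified by fluorescent RT-PCR and capillary electrophoresis. Increase over DMSO scored.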

The target of assay [9] is human RAR-related Orphan Receptor beta (RORb), RORB (gene 6096) (UniProt Q92753). Put plainly: ATG_RORb_TRANS: Attagene TRANS-FACTORIAL HepG2 Assay for human RAR-related Orphan Receptor beta (RORb) (AID 2283010; active means hit-call score of the fitted dose curve at least 0.9, where 1 is the maximum). The method in brief:
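Transfect HepG2 with multiple GAL4-UAS reporter transcription units; dose chemicals for 24 h; isolate RNA, reverse-transcribe and PCR-amplify reporter sequences; label, digest and resolve fragments by capillary electrophoresis; fit increases relative to DMSO.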

The target of assay [10] is human Peroxisome Proliferator-activated Receptor delta (PPARd), PPARD (gene 5467) (UniProt Q03181). Description: ATG_PPARd_TRANS: Attagene TRANS-FACTORIAL HepG2 Assay for human Peroxisome Proliferator-activated Receptor delta (PPARd) (AID 2283002; active means hit-call score of the fitted dose curve at least 0.9, where 1 is the maximum). Put shortly:
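Cell-based TRANS reporter: HepG2, transient MRTU transfection, 24 h exposure. Readout = reporter mRNA (RT-PCR/CE, 6-FAM). Gain-of-signal fit vs DMSO control.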

Assay [11] concerns the target Retinoic acid receptor alpha (Homo sapiens) (UniProt P10276). Put plainly: ATG_RARa_TRANS: Attagene TRANS-FACTORIAL HepG2 Assay for human Retinoic Acid Receptor alpha (RARa) (AID 2283005; active means hit-call score of the fitted dose curve at least 0.9, where 1 is the maximum). Put shortly: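 Reporter transcripts, measured by RT-PCR with fluorescent labeling and capillary electrophoresis after 24 h dosing, reflect activity of an exogenous human RARa–GAL4 fusion in transiently transfected HepG2. Fitted for increase relative to DMSO.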

For assay [12], the target named is human Retinoic Acid Receptor gamma (RARg), RARG (gene 5916) (UniProt P13631). Description: ATG_RARg_TRANS: Attagene TRANS-FACTORIAL HepG2 Assay for human Retinoic Acid Receptor gamma (RARg) (AID 2283009; active means hit-call score of the fitted dose curve at least 0.9, where 1 is the maximum). Put shortly: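 TRANS format measured activity of exogenous NR-GAL4 fusion (RARg) in transfected HepG2 liver cells after 24 h dosing. Induced reporter RNA was detected by RT-PCR/capillary electrophoresis fluorescence, analysed in the positive direction against DMSO.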

The nature of assay [13]: BSK_3C_TissueFactor: BioMAP Diversity Plus: 3C Assay for Tissue Factor Biomarker Activity (AID 2282997). The conditions noted are these: BioMAP 3C HUVEC, tissue factor biomarker readout; actives raise or lower the signal. The method in brief:
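In this endothelial system, HUVEC are treated for 24 h and Tissue Factor is assessed by ELISA, normalised to DMSO.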

Assay [14] in a line: BSK_3C_uPAR: BioMAP Diversity Plus: 3C Assay for Urokinase-type plasminogen activator receptor (uPAR) Biomarker Activity (AID 2282998). The conditions noted are these: BioMAP 3C HUVEC, uPAR biomarker ELISA; actives raise or lower the signal. The method in brief:
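Primary human umbilical vein endothelial cells, 3C system; surface uPAR measured by ELISA 24 h after dosing. Cytotoxicity via SRB total protein in parallel cultures; bidirectional fit against DMSO.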
For orientation: An ELISA detects its analyte on a solid surface through an enzyme-linked reagent.

Assay [15] is described as follows: BSK_3C_VCAM1: BioMAP Diversity Plus: 3C Assay for Vascular cell adhesion molecule 1 (VCAM1) Biomarker Activity (AID 2282999). As to conditions: BioMAP 3C HUVEC, VCAM1 ELISA, cytokine-stimulated; actives raise or lower the signal. The method in brief: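 Activity fitted in both directions relative to DMSO, with ELISA measurement of the surface marker on primary HUVEC (3C) at 24 h post-treatment; parallel SRB staining (0.1% SRB, TCA-fixed, 560 nm) flagged overt cytotoxicity.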

Assay [16] in a line: BSK_4H_Eotaxin3: BioMAP Diversity Plus: 4H Assay for Eotaxin 3 Biomarker Activity (AID 2283000).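 On outcome: CCL26 protein level quantified by ELISA in parallel with SRB cytotoxicity check.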 The conditions noted are these: primary human endothelial cells (HUVEC); actives raise or lower the signal. Put shortly:
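ELISA quantitation of CCL26 (Eotaxin-3) protein from chemically dosed human vascular endothelial cells at 24 h; increases and decreases both scored relative to DMSO-treated baseline.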

Read-out in assay [17]: Intercellular Adhesion Molecule 1 (ICAM1), ICAM1 (gene 3383)
Description: BSK_3C_ICAM1: BioMAP Diversity Plus: 3C Assay for Intercellular Adhesion Molecule 1 (ICAM1) Biomarker Activity (AID 2283003). As to conditions: primary human endothelial cells (HUVEC); actives raise or lower the signal. The method in brief: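 Chemicals are dosed onto primary human umbilical vein endothelium (3C system). After 24 h, ICAM-1 is measured by ELISA, and responses are fitted bidirectionally relative to DMSO.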

The target of assay [18] is human Retinoic Acid Receptor beta (RARb), RARB (gene 5915) (UniProt P10826). Put plainly: ATG_RARb_TRANS: Attagene TRANS-FACTORIAL HepG2 Assay for human Retinoic Acid Receptor beta (AID 2283004; active means hit-call score of the fitted dose curve at least 0.9, where 1 is the maximum). Put shortly:
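Fluorescent capillary-electrophoresis detection of GAL4-UAS reporter mRNA defines the endpoint, with induction over DMSO-treated wells scored as activity. Transiently transfected human hepatoma HepG2 cells expressing exogenous NR–Gal4 proteins are exposed to test chemicals for 24 h.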

A short description of assay [19]: BSK_3C_Proliferation: Cell Proliferation Assessment in the BioMAP Diversity Plus: 3C Assay (AID 2283006).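 On AC50: potency may reflect either rise or fall in cell number versus DMSO.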 As to conditions: primary human endothelial cells (HUVEC). The method in brief: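 Cells (human umbilical vein endothelial, sub-confluent) receive test chemical; after 48 h they are fixed in 10% trichloroacetic acid, stained with 0.1% SRB and read at 560 nm. Activity is referenced to DMSO, fitting increases and decreases.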

Sequence of human Peroxisome Proliferator-activated Receptor alpha (PPARa), PPARA (gene 5465) (Q07869 whole entry, looked up, the tested form may be a part): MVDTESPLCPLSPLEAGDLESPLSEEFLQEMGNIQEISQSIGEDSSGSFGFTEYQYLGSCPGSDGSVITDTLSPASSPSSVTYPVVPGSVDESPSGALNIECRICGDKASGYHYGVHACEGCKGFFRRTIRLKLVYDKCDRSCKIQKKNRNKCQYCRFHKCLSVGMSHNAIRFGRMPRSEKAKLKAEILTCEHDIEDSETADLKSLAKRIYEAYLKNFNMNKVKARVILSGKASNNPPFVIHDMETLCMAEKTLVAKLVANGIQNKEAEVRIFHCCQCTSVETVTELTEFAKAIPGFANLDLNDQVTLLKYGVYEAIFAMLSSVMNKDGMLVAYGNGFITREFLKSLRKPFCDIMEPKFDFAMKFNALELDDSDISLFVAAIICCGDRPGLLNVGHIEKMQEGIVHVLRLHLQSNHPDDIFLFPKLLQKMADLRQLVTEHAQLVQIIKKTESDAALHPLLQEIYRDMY
Sequence of human Peroxisome Proliferator-activated Receptor delta (PPARd), PPARD (gene 5467) (Q03181 whole entry, looked up): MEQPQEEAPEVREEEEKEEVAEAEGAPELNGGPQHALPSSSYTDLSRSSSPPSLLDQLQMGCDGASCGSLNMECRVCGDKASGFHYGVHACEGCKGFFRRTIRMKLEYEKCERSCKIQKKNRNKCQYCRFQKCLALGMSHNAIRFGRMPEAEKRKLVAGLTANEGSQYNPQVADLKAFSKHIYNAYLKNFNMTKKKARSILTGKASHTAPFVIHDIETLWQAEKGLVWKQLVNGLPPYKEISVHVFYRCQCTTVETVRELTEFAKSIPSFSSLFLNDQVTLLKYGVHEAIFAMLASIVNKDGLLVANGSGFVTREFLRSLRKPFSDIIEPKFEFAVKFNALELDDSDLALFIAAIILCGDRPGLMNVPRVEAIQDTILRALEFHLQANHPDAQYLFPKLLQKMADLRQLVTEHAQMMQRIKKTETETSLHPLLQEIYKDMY
Sequence of human RAR-related Orphan Receptor beta (RORb), RORB (gene 6096) (Q92753 whole entry, looked up, the tested form may be a part): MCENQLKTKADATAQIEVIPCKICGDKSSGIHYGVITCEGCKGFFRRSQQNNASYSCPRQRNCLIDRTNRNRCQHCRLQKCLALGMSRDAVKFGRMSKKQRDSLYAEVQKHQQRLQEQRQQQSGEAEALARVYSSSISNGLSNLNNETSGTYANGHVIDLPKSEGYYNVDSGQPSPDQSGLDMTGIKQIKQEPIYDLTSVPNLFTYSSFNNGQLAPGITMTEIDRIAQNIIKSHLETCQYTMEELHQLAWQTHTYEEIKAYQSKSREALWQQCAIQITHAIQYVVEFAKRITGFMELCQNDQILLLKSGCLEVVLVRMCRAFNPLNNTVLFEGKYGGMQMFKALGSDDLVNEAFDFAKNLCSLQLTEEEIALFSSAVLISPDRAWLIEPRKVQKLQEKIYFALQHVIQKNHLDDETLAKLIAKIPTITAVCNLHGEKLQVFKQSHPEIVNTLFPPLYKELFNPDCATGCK
Sequence of Peroxisome proliferator-activated receptor gamma (Homo sapiens) (P37231 whole entry, looked up): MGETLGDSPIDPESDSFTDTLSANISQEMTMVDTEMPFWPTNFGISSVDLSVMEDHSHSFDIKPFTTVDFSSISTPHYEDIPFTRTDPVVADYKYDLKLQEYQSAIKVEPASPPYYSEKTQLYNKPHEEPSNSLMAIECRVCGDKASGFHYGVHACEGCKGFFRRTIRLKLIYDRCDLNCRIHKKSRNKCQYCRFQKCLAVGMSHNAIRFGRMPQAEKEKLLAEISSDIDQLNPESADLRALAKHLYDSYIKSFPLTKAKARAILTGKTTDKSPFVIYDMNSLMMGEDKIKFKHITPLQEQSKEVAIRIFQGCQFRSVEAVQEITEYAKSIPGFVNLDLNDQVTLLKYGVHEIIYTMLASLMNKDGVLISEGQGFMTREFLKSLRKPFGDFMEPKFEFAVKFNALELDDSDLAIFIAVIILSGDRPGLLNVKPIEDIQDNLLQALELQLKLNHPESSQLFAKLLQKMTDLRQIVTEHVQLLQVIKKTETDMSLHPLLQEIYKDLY
Sequence of human RAR-related Orphan Receptor gamma (RORg), RORC (gene 6097) (P51449 whole entry, looked up, the tested form may be a part): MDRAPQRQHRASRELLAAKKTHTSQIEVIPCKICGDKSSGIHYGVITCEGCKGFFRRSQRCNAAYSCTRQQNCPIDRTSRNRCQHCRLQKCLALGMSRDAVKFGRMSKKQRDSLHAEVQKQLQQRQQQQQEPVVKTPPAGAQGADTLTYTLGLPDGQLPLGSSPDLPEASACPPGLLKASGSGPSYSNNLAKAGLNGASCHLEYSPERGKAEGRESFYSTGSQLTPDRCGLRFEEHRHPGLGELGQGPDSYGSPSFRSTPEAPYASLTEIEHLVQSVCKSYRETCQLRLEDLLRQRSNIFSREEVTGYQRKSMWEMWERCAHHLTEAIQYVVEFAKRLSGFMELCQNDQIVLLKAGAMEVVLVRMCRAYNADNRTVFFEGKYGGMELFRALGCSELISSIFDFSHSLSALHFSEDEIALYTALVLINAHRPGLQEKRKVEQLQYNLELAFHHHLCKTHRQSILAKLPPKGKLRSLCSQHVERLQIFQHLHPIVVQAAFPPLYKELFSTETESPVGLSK
Sequence of Cellular tumor antigen p53 (Homo sapiens) (P04637 whole entry, looked up, the tested form may be a part): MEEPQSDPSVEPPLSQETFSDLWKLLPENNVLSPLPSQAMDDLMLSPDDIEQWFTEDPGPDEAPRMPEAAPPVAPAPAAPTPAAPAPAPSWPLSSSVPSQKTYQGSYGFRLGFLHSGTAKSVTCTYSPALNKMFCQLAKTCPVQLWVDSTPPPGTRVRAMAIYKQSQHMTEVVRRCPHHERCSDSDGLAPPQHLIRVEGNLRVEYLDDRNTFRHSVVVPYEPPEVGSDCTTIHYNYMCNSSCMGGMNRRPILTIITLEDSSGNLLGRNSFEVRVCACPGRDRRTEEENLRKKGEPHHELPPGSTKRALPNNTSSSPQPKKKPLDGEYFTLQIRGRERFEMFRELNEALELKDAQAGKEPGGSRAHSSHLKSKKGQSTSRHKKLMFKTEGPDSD
Sequence of Retinoic acid receptor alpha (Homo sapiens) (P10276 whole entry, looked up, the tested form may be a part): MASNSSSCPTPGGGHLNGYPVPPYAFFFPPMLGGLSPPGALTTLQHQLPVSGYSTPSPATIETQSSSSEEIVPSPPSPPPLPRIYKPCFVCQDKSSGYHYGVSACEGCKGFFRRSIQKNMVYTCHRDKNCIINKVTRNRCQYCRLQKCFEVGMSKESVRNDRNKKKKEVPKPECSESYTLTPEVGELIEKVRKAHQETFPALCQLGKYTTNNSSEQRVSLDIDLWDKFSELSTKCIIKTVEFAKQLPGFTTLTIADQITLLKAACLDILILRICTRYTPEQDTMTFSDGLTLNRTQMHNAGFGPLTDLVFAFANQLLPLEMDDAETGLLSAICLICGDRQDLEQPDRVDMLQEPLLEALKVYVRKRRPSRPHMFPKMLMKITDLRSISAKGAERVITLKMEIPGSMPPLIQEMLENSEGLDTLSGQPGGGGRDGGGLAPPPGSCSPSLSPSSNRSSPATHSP
Sequence of Nuclear receptor subfamily 1 group I member 2 (Homo sapiens) (O75469 whole entry, looked up, the tested form may be a part): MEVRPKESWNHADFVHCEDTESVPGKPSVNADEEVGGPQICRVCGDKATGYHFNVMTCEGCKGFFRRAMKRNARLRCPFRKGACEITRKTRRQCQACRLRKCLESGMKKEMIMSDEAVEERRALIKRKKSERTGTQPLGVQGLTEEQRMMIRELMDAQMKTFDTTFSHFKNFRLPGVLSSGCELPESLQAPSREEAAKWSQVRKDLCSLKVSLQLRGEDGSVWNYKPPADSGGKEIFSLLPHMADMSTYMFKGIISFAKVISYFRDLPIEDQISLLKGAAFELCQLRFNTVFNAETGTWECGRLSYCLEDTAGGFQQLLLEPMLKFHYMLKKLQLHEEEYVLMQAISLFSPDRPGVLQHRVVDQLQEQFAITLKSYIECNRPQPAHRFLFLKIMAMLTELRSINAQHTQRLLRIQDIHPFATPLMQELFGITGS
Sequence of human Retinoic Acid Receptor gamma (RARg), RARG (gene 5916) (P13631 whole entry, looked up, the tested form may be a part): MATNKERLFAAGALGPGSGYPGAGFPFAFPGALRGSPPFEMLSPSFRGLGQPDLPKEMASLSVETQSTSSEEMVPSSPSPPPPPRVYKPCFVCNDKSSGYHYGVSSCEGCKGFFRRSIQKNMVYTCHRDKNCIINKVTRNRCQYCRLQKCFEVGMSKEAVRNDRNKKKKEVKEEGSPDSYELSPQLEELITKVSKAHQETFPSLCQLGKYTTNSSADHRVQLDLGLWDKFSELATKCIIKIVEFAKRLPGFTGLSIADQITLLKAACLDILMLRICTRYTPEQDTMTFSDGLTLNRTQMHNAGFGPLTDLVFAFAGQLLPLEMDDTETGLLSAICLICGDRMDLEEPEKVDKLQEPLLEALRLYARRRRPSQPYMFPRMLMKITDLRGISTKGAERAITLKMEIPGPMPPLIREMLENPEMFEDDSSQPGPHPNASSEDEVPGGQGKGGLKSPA
Sequence of human Retinoic Acid Receptor beta (RARb), RARB (gene 5915) (P10826 whole entry, looked up, the tested form may be a part): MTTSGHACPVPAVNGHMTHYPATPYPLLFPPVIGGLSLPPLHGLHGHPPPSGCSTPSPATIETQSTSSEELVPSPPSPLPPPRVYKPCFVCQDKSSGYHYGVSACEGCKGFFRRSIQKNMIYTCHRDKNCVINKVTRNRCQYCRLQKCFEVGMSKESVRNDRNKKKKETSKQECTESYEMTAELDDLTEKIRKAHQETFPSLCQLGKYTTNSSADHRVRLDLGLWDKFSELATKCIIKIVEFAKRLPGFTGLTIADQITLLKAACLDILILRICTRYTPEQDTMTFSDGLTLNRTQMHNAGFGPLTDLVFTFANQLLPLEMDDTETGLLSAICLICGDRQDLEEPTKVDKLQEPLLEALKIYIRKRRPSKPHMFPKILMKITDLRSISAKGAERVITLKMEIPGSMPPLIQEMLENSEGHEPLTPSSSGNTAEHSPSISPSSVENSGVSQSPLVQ

`CCOC(=O)C1OC1c1ccccc1` (stereo unspecified): the AC50 (in general, the concentration giving half of the maximal activity seen) was 47 µM (active) in assay [1] and 64.4 µM (active) in assay [4]. In addition, the molecule was called inactive in assay [2], in assay [3], in assay [5] and in assay [6].
Turning to `O=C(O)CCCCCCCCCCCC(=O)O`, the molecule was called inactive in assay [2], in assay [3], in assay [4], in assay [7], in assay [8] and in assay [5]. In addition, in assay [9], the molecule was classed as inactive.
`C=COCCOCCOC=C`: the molecule was classed as inactive in assay [1], in [2], in assay [3], in [4] and in assay [10].
Turning to `C=C(CC(=O)O)C(=O)O`, the call in [2], in assay [3], in [4], in assay [7], in assay [11] and in assay [5] was inactive. The molecule was called inactive in [12] and in assay [9].
Regarding `CCc1ccc(O)c(OC)c1`, the call in assay [1], in assay [3], in [10], in assay [8] and in assay [5] was inactive.
With `CCC(C)=O`, the outcome in [1], in assay [2], in assay [3], in assay [4], in [7] and in assay [12] was inactive.
Regarding `OC[C@H]1O[C@@H](Oc2ccc(O)cc2)[C@H](O)[C@@H](O)[C@@H]1O`, the molecule was classed as inactive in [2], in [3], in assay [4], in assay [10] and in [5].
Turning to `C=CC(C)(O)CCC=C(C)C` (stereo unspecified), the result in [2], in [3], in assay [13], in [14], in assay [15] and in assay [16] was inactive. Also, the result in assay [7], in [17], in assay [18], in [19] and in [8] was inactive. Also, the AC50 in [16] is 0.149 µM (active).
For `CCCCCCCCCC(C)C=O` (stereo unspecified), the outcome in assay [1], in [3], in assay [4] and in assay [12] was inactive. Further, the AC50 in assay [2] was 100 µM (active); in assay [7] it was 27.5 µM (active).
Turning to `CCCCCCCCCCCC(=O)OCC(O)CO` (stereo unspecified), the AC50 in assay [1], in [2], in [7] and in assay [8] was 100 µM (active) throughout. Moreover, the result in assay [3], in assay [5] and in assay [12] was inactive.
Take `C1CCOC1`: the outcome in assay [1], in [3], in assay [4], in [10], in assay [11] and in assay [8] was inactive. The result in assay [12] and in [9] was inactive.
`O=[N+]([O-])c1cccc(Cl)c1`: the result in assay [1], in assay [2], in assay [3], in assay [4] and in [12] was inactive.
With `CCC(=O)OCCOc1ccccc1`, the result in assay [2], in [3], in assay [7] and in [9] was inactive.
Turning to `CCCC(O)C(O)CO` (stereo unspecified), the result in assay [1], in assay [2], in assay [10], in assay [5] and in [12] was inactive.
Regarding `C=CCCC(=O)/C=C/C1C(C)=CCCC1(C)C` (stereo unspecified), the molecule was called inactive in assay [1], in [3], in [4] and in [10]. Moreover, the AC50 was 110 µM (active) in assay [2] and 24.4 µM (active) in assay [8].
Turning to `C=C(C)[C@@H]1CC=C(C)C(=O)C1`, the result in [1], in [3], in assay [7], in assay [5] and in [6] was inactive. Further, the AC50 in assay [2] was 45.4 µM (active).
On to `CCOCCOCCOCC`, for which the molecule was classed as inactive in [1], in assay [2], in [3], in assay [4], in assay [7] and in assay [11].
`Oc1c(Cl)cc(Cl)c(Cl)c1Cc1c(O)c(Cl)cc(Cl)c1Cl`: the molecule was classed as inactive in assay [1], in assay [18], in assay [11], in [12] and in [6]. Moreover, the AC50 was 3.04 µM (active) in assay [2]; 1.3 µM (active) in assay [3]; 11.1 µM (active) in assay [4]; 18.5 µM (active) in assay [13]; 1.23 µM (active) in [14]; 20 µM (active) in [15]. Moreover, the AC50 was 10.8 µM (active) in [16]; 11.1 µM (active) in assay [7]; 27.1 µM (active) in [17]; 2.22 µM (active) in [19]; 5.79 µM (active) in assay [5].
As for `Cc1ccc(N)c(S(=O)(=O)O)c1`, the outcome in assay [1], in assay [2] and in [5] was inactive.
